Among the data in PubChem BioAssay (NCI) are growth values, retold here.

The panel holds about 83,000 compounds, 20% with a hit somewhere; the sample as a whole holds those more often.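 Step 1: grow cells in 96-well plates. Step 2: add test compound at a single concentration. Step 3: incubate 48 h. Step 4: record percent growth.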 Unmarked numbers belong to inactive results. Activity calls are given as the source filed them. The calls were made as follows: active = growth percent below 10; inactive = the rest.

Assay in all cases: NCI-60 one-dose screen, 48 h (100 = growth as untreated, 0 = no growth, -100 = all killed)
Common to all, as to details: 10 µM unless noted

Test [1] relates to SR leukemia.
For test [2], the system named is RPMI-8226 leukemia.
The test system of test [3] is OVCAR-8 ovarian.
For test [4], the system named is OVCAR-5 ovarian.
In test [5] the test system is OVCAR-4 ovarian.
Test [6] concerns SK-OV-3 ovarian.
The test system of test [7] is IGROV1 ovarian.
The subject of test [8] is OVCAR-3 ovarian.
In test [9] the test system is HS 578T breast.
In test [10] the test system is NCI/ADR-RES ovarian.
The test system of test [11] is T-47D breast.
Test [12] concerns BT-549 breast.
The test system of test [13] is MDA-MB-435 melanoma.
The test system of test [14] is SW-620 colon.
For test [15], the system named is MCF7 breast.
Test [16] relates to HCT-116 colon.
Test [17] has as its system HCC-2998 colon.
Test [18] relates to KM12 colon.

On to `O=C(O)CCCN1C(=O)/C(=C/C(Cl)=C/c2ccccc2)SC1=S`, for which the growth was 13% in test [1]; -13.1% (active) in test [2]; 19.1% in test [3]; 59% in [4]; 46.8% in [5]; 110% in [6]. The growth in test [7] is 7.37% (active); in [8], 13.6%; in test [9], 31.6%; in [10], 3.81% (active); in test [11] it was 45.3%; in test [12] it was 7.71% (active). Moreover, the growth is -14.9% (active) in test [13]; 7.33% (active) in [14]; 14.2% in test [15]; -54.2% (active) in [16]; 5.79% (active) in test [17]; 13.6% in [18].
As to `COC(=O)/C=C1/SC(=Nc2ccc(C)cc2)N(CCc2c[nH]c3ccc(O)cc23)C1=O`, the growth is -27.4% (active) in test [1]; 1.84% (active) in test [2]; 29.4% in test [3]; 108% in test [4]; 51.1% in test [5]; 98.4% in test [6]. The growth is 27.5% in test [7]; 32.7% in test [8]; 55.1% in test [9]; 50% in test [10]; 35% in test [11]; 9.38% (active) in test [12]. Also, the growth in test [13] is 14.9%; in test [14], 44.2%; in test [15] it was 18.6%; in test [16], 16.9%; in [17], 46.7%; in [18] it was 43.6%.
Regarding `O=C(NCCCCNC(=O)OCc1ccc2c(Cl)cc(Cl)c(O)c2n1)OCc1ccc2c(Cl)cc(Cl)c(O)c2n1`, the growth in test [1] is 17%; in test [2] it was 25%; in test [3], 11.2%; in test [4] it was 38.6%; in test [5], 38.9%; in test [6], 30.5%. The growth in test [7] is 11.1%; in [8] it was -40.3% (active); in test [9] it was 21.9%; in [10] it was 3.44% (active); in [11], 61%; in [12] it was 15.3%. For the same compound, the growth in [13] is -48.7% (active); in test [14], 19.5%; in test [15] it was 13.7%; in [16], 7.49% (active); in test [17], 18.5%; in test [18], 6.41% (active).
With `O=C(COc1ccc(-c2nc3ccccc3[nH]2)cc1)N=Nc1c(O)[nH]c2ccc(Cl)cc12`, the growth in test [1] is 11.2%; in test [2], 57.4%; in test [3], 11.9%; in [4], 104%; in test [5], 60.7%; in test [6] it was 103%. Moreover, the growth in [7] is 88%; in test [8], 63.7%; in test [9], 72.4%; in test [10], 107%; in test [11], 65.4%; in test [12] it was 110%. Further, the growth is 93.9% in test [13]; 40.6% in [14]; 22.3% in [15]; 47.2% in test [16]; 65.2% in test [17]; 15.3% in test [18].
In the case of `COC(=O)c1ccc2c(c1)C(=O)c1c-2n(CCCN)c(=O)c2cc([N+](=O)[O-])ccc12`, the growth in [1] was -45.3% (active); in test [2], -40.4% (active); in [3], -65.3% (active); in test [4], -74.2% (active); in [5], -77.1% (active); in test [6], -81.8% (active). Besides, the growth is -81.7% (active) in test [7]; -93.2% (active) in test [8]; -71% (active) in [9]; -39.4% (active) in [10]; -80.3% (active) in [11]; -100% (active) in test [12]. Besides, the growth in [13] was -90.9% (active); in test [14] it was -100% (active); in [15], -87.8% (active); in [16], -100% (active); in test [17], -94.9% (active); in test [18], -97.2% (active).
Consider `N#CC1C=CN(CC(N)=O)c2ccc3cccnc3c21` (configuration not stated), for which the growth in test [1] is 85.1%; in test [2], 90%; in test [3], 98.1%; in test [4], 98.9%; in test [5], 98.6%; in test [6], 97.1%. In addition, the growth in [7] is 101%; in [8], 109%; in test [9] it was 96.2%; in test [10], 105%; in [11], 90.9%; in [12], 102%. Besides, the growth is 102% in [13]; 104% in test [14]; 85.8% in test [15]; 94.8% in [16]; 106% in [17]; 105% in test [18].
Take `Fc1ccc2[nH]cc(-c3nonc3-c3c[nH]c4ccc(Br)cc34)c2c1`: the growth was 15.2% in test [1]; 29.9% in test [2]; 27% in test [3]; 36.8% in [4]; 36% in test [5]; 44.3% in [6]. In addition, the growth is 41.6% in test [7]; 34.3% in test [8]; 39.5% in [9]; 23% in test [10]; 3.33% (active) in test [11]; 55.5% in test [12]. The growth was 47.5% in [13]; 28.5% in [14]; 12.6% in test [15]; 20.2% in [16]; 2.9% (active) in test [17]; 7.15% (active) in test [18].
Consider `O=C(O)CNC1=C(Cl)C(=O)c2ccccc2C1=O`, for which the growth in test [1] is 107%; in test [2], 87.4%; in test [3] it was 87.9%; in test [4] it was 118%; in test [5], 97%; in test [6], 114%. Besides, the growth in test [7] is 103%; in test [8], 97.5%; in test [9], 124%; in test [10] it was 98.3%; in test [11], 78.1%; in test [12], 87.5%. For the same compound, the growth in test [13] is 102%; in test [14], 102%; in test [15], 81.8%; in test [16] it was 100%; in [17] it was 114%; in test [18] it was 104%.
As for `CN(C)c1ccc(Nc2cc(-c3cccc(OC(F)(F)F)c3)nc3ccc(N4CCCC4)cc23)cc1`, the growth in test [1] is -14.6% (active); in test [2], -33% (active); in [3], -26.6% (active); in test [4] it was 100%; in [5], -73.8% (active); in test [6], 98.6%. The growth in [7] was -17.9% (active); in test [8] it was -49.7% (active); in test [9], -1.71% (active); in test [10], -30.2% (active); in [11], 70.5%; in [12], -49.6% (active). In addition, the growth in test [13] is -73.6% (active); in test [14], -48.1% (active); in [15], -14.7% (active); in test [16], -31.2% (active); in [17], 91.1%; in test [18] it was -45.5% (active).
